# Measured values reported in PubChem BioAssay AID1946 (Johns Hopkins Ion Channel Center, 2009).
# In all, about 2,400 compounds went through this assay and about 180 (7.5%) were called active. The full list was thinned out, with actives kept by preference. Values without a mark were called inactive.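 Rule for the calls: active = readout below zero, meaning a drop past 3 SD under the dofetilide-free negative control mean; inactive = the rest.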
# Molecular target: Potassium voltage-gated channel subfamily KQT member 2 (Rattus norvegicus) (UniProt O88943)
# Assay: rat KCNQ2 channel inhibition by compounds alone, confirmation, counter-screen for hERG block protector project, cell-based, CHO, FluxOR thallium flux (AID 1946)
# Conditions: CHO-KCNQ2 cells, FluxOR thallium flux fluorescence; at 10 µM; stronger effect = lower value; zero marks the 3-SD hit cutoff
# Sequence of Potassium voltage-gated channel subfamily KQT member 2 (Rattus norvegicus) (O88943 whole entry, looked up): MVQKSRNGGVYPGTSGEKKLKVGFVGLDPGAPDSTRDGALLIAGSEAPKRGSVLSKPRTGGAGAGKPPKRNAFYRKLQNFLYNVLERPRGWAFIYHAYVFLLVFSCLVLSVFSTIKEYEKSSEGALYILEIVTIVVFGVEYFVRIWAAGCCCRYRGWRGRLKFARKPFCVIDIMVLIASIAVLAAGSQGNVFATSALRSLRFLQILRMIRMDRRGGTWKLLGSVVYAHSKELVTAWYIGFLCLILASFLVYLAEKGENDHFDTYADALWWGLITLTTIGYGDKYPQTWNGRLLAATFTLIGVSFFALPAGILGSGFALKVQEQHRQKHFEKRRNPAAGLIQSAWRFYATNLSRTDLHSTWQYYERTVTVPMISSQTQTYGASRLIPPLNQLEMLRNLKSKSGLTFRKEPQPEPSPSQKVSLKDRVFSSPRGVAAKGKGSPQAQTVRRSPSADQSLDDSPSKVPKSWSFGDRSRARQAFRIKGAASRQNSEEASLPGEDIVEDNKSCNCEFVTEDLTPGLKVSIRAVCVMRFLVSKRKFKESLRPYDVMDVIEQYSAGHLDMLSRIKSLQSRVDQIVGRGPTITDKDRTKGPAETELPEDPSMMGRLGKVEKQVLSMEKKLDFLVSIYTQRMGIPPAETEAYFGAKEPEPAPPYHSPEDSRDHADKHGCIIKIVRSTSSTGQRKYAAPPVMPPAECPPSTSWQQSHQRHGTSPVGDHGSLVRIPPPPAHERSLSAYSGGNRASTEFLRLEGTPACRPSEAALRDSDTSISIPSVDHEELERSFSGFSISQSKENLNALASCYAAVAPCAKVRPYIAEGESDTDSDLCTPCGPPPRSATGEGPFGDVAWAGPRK
row,Structure (SMILES),activity change vs negative control
1,O=c1[nH]c(C(Cl)(Cl)Cl)nc2ccc3ccccc3c12,37%
2,O=c1c2cc(Cl)ccc2nc(-c2ccccc2)n1O,56.6%
3,COc1ccc(-c2oc3ccccc3c(=O)c2OC(C)=O)cc1,38.6%
4,CCC(c1nnc(SCC(=O)NCCc2ccc(Cl)cc2Cl)o1)N(C)C (stereo not given),-0.1% (active)
5,Cn1nnnc1SCC(=O)Nc1ccccn1,8.7%
6,O=C(Cn1nnc(-c2cccc(C(F)(F)F)c2)n1)N1CCCCCC1,44.7%
7,O=C(N=Nc1c(O)[nH]c2ccc([N+](=O)[O-])cc12)c1cc(-c2ccccc2Cl)nc2ccccc12,3.8%
8,O=C1CC(O)(C(F)(F)F)Oc2c1ccc1ccccc21 (stereo not given),49.7%
9,O=C(NCC1CCCO1)c1ccc2c(=O)n(Cc3ccco3)c(SCC(=O)N3CCCC3)nc2c1 (stereo not given),32.7%
10,COc1cc(/C=C2/C(=O)NN(c3ccc(Cl)c(Cl)c3)C2=O)cc([N+](=O)[O-])c1O,10.8%
11,COc1ccccc1-n1cnc2sc(C)c(C)c2c1=O,11.8%
12,COc1ccccc1C(=O)NNC(=O)C(=O)NC(C)(C)C,31.3%
13,CCOC(=O)C1=C(c2ccccc2)NC(=O)NC1c1ccc(O)c(Cl)c1 (stereo not given),23.1%
14,Cc1ccc(C(=O)NNC(=S)NC(=O)c2ccccc2)cc1,-4.5% (active)
15,c1ccc2c(c1)c1ccccc1n1c(-c3ccc4c(c3)OCO4)nnc21,11.9%
16,CCOC(=O)C(C)Sc1nc2c(c(-c3cccs3)c1C#N)CCC2 (stereo not given),6.3%
17,Cc1cc(C)n(-c2nc3sc4c(c3c(=O)[nH]2)CCCC4)n1,28%
18,CC(C)Oc1cccc(C(=O)NC(=S)N2CCN(c3ccc(C(F)(F)F)cc3[N+](=O)[O-])CC2)c1,11.4%
19,O=C(Nc1ccc(Oc2cccnc2)cc1)c1cccc([N+](=O)[O-])c1,13.8%
20,c1ccc(Cn2ncc3c(N4CCN(C(c5ccccc5)c5ccccc5)CC4)ncnc32)cc1,-7.5% (active)
21,COc1ccc(S(=O)(=O)N2CCCC(C(=O)Nc3ccc(OC)c(OC)c3)C2)cc1 (stereo not given),5.6%
22,O=C1CC(C(=O)N2CCOCC2)C2(CCCCC2)O1 (stereo not given),-1% (active)
23,C=CCN(CC=C)C(=S)NC(=O)Cc1cccc2ccccc12,25.1%
24,N#Cc1c(NC(=O)c2cc(-n3cnnc3)ccc2Cl)sc2c1CCCC2,13%
25,CC(NC(=S)NC1CCCCC1)c1ccccc1 (stereo not given),29.9%

row,Structure (SMILES),activity change vs negative control
1,COc1ccc(-n2nc(C)cc2Nc2ccccc2C(=O)O)cc1,43.7%
2,CCOC(=O)c1sc(NC(=S)NC(=O)c2cccc(OC)c2)nc1C,28.4%
3,COc1ccc(CS(=O)(=O)CC2(O)CCN(C(=O)c3cccc(C(F)(F)F)c3)CC2)cc1,-2.4% (active)
4,COc1cc(/C=C2/OC(=O)c3cc([N+](=O)[O-])ccc32)cc(OC)c1OC,-0.9% (active)
5,COc1cccc(C(=O)NNC(=O)C(=O)Nc2ccc(OC)cc2OC)c1,52.6%
6,Cc1ccc(Cc2c[nH]c(=S)s2)cc1,76.4%
7,NC(=O)c1nsc(C(=O)N(CC(=O)NCc2ccccc2)c2ccc(F)cc2)c1N,-0.6% (active)
8,Cc1ccccc1OCC(=O)NNC(=O)c1ccc2c(=O)n3c(nc2c1)CCC3,-0.9% (active)
9,C=CCn1c(SCC(N)=O)nc2scc(-c3ccc(C)o3)c2c1=O,33%
10,Cc1ccc(C2c3c(-c4ccccc4O)n[nH]c3C(=O)N2Cc2ccncc2)cc1 (stereo not given),10.7%
11,COc1ccccc1C(=O)NNC(=O)C(=O)Nc1ccc(C)c(Cl)c1,148%
12,O=C(COc1ccc2c3c(c(=O)oc2c1)CCC3)N[C@@H](Cc1ccccc1)C(=O)O,31.1%
13,CC1Cc2ccccc2N1C(=S)NC(=O)c1cccc(Br)c1 (stereo not given),143%
14,CC(=O)c1ccc(N2CCN(C(=O)Cc3ccccc3)CC2)c(F)c1,-0.2% (active)
15,N#Cc1cc(-c2ccccc2)nnc1Oc1ccccc1,-0.2% (active)
16,Nn1c(SCC(=O)Nc2ccc(F)cc2)nnc1C1CCCCC1,-0.5% (active)
17,Cc1cccc2nc(-c3cccnc3)c(NCCC(C)C)n12,-23.5% (active)
18,S=c1nc(SCc2ccccc2)[nH]c2ccccc12,95.4%
19,CC(C)CCNC(=O)CCc1nnc(Cc2c[nH]c3ccccc23)o1,-0.6% (active)
20,O=C(COc1ccc2ccccc2c1)NNC(=O)C(=O)Nc1ccccc1,61.8%
21,CC(C)(C)C1(O)CC(C(F)(F)F)=NN1C(=O)Cc1ccc([N+](=O)[O-])cc1 (stereo not given),10.6%
22,Cc1ccc(-c2nc3c(Cl)cc(Cl)cc3c(=O)n2O)cc1,164%
23,CC(=O)Nc1ccccc1C(=O)C(=O)Nc1ccccc1,-2% (active)
24,S=C(N/N=C/c1ccccc1Cl)Nc1cccc(Cl)c1Cl,30.4%
25,CCCn1c(SCN2C(=O)c3ccccc3C2=O)nc2cc(Cl)ccc2c1=O,50.5%

row,Structure (SMILES),activity change vs negative control
1,Cc1ccc(-c2n[nH]c(=S)nc2-c2ccc(C)cc2)cc1,15.9%
2,O=C(COc1ccc2ccccc2c1Br)Nc1cccnc1,0.9%
3,CCn1c(SCC(N)=O)nc2sc3c(c2c1=O)CCCC3,60.6%
4,CC(NC(=O)NC1CCCCC1)c1ccccc1 (stereo not given),57.6%
5,Cn1cc(/C=N/n2cnc3scc(-c4ccc(Cl)cc4)c3c2=O)c2ccccc21,9%
6,CCC1(C)Cc2c(sc3nc(SC)[nH]c(=S)c23)CO1 (stereo not given),131%
7,O=C(Nc1nc(-c2ccccc2)c(-c2ccccc2)o1)c1ccc(F)cc1,40.3%
8,O=C(CCc1ccccc1)Nc1nccs1,4.5%
9,O=C(NC(=S)N1CCN(Cc2ccc3c(c2)OCO3)CC1)c1cccc(Br)c1,61%
10,O=C(NC(=S)Nc1cccc(Cl)c1N1CCCCC1)c1cccs1,1.9%
11,O=C(c1ccc(C(F)(F)F)cc1)C1CCCN(C(=O)CCc2ccncc2)C1 (stereo not given),4.7%
12,O=C(Nc1nc2c(F)cc(F)cc2s1)C1COc2ccccc2O1 (stereo not given),3.8%
13,CC(=O)c1cccc(NC(=O)NCc2cccs2)c1,8.1%
14,CCc1nnc(NC(=O)CSc2nc(-c3ccccc3)cc(-c3ccc(OC)cc3)c2C#N)s1,5.3%
15,CN(C(=O)CSc1ncnc2sc(-c3ccccc3)cc12)C1CCS(=O)(=O)C1 (stereo not given),94.7%
16,COc1ccc(OC)c(S(=O)(=O)Nc2ccc(O)c3ccccc23)c1,1.4%
17,CCNC(=O)C/C(C)=N/NC(=O)C(=O)Nc1ccc(CC)cc1,26.8%
18,Cc1cccc(C(=O)NC(=S)N2CCc3ccccc3C2)c1,50.3%
19,CN(C)Cc1c(C(=O)N/N=C/c2ccccc2OCc2c(F)cccc2Cl)nnn1-c1nonc1N,-0.5% (active)
20,COc1ccc(C(=O)NC(=S)N2CCC(C)CC2)cc1Br,74.7%
21,Cc1snnc1C(=O)NC(=S)Nc1ccccc1,53.9%
22,O=C(NC(=S)N1CCCC1)c1ccc(Cl)cc1,26.1%
23,CC1CCCCC1NC(=S)NC(=O)c1cccs1 (stereo not given),49.2%
24,CCn1c(=S)[nH]c2c(c1=O)C(C)(C)Cc1ccccc1-2,49.8%
25,COc1ccccc1NC(=O)C(=O)NNC(=O)COc1ccc2ccccc2c1,115%

row,Structure (SMILES),activity change vs negative control
1,COc1ccc(NC(=O)CSCC(=O)Oc2c(OC)cccc2OC)cc1,-7.6% (active)
2,COc1ccc(C(=O)NC2CC3CCCC(C2)N3Cc2ccccc2)cc1 (stereo not given),3.9%
3,COc1cc(/C=C/C(=O)O)ccc1OS(=O)(=O)c1cc(C)ccc1C,13.1%
4,C=CCn1c(=S)[nH]c2scc(-c3ccc(C)o3)c2c1=O,102%
5,CN(C)CCNc1ncnc2c1sc1nc(N3CCCC3)c3c(c12)CC(C)(C)OC3,8.8%
6,COC(=O)C1=C(C)NC2=C(C(=O)CCC2)C1c1ccc(-c2ccsc2C(=O)OC)o1 (stereo not given),75.1%
7,O=C(NC(=S)N(CCc1ccccc1)CCc1ccccc1)c1ccco1,67.4%
8,C/C(=N\NC(=O)c1cc2ccccc2cc1O)c1cc2ccccc2o1,112%
9,Cn1c(=O)c2sccc2n(Cc2cccc(Br)c2)c1=O,10.6%
10,C/C(=N\NC(=O)CSc1nc2ccccc2o1)c1ccc(O)cc1,-1.7% (active)
11,O=c1c2ccc(Cl)cc2nc(-c2cccc(C(F)(F)F)c2)n1O,141%
12,S=c1[nH]c2ccc(Cl)cc2s1,115%
13,CCCCCC(=O)NNC(=S)NC(=O)c1ccc([N+](=O)[O-])cc1,-10.1% (active)
14,CC1Cc2ccccc2N1C(=S)NC(=O)C1(C)CC1(Cl)Cl (stereo not given),59.5%
15,COc1ccc(NS(=O)(=O)c2ccc3ccccc3c2)c2ncccc12,2%
16,O=C(NNC(=S)NC(=O)c1sc2ccccc2c1Cl)c1ccc(Cl)cc1,32.9%
17,COc1cc(C2C(C#N)=C(N)Oc3c2ccc2ccccc32)ccc1OCC(=O)Nc1ccc(C)cc1 (stereo not given),-0.6% (active)
18,Cc1nn(C(=O)CNC(=O)c2ccccc2)c(C)c1C,46.6%
19,COc1ccccc1NC(=O)C1CCCN1C(=O)Nc1ccc(F)cc1 (stereo not given),1.7%
20,N#Cc1c(-c2ccc(Cl)cc2)cc(-c2cccs2)nc1SCC(=O)O,-10.2% (active)
21,CN(Cc1ccccc1)C(=O)CCc1ccccc1,5.4%
22,N#Cc1ccc(-c2ccc(OCC(=O)Nc3cccnc3)cc2)cc1,13.9%
23,COc1ccc(-c2cc(=O)oc3cc(OCC(C)=O)ccc23)cc1,-6.4% (active)
24,CCOC(=O)Cn1cc(C=O)c2ccccc21,8.6%
25,COc1cc(OC)cc(C(=O)NNC(=O)C(=O)Nc2cc(OC)c(Cl)cc2OC)c1,71%
